The sample as a whole holds a higher share of hits than the screen did.
BoNT A protease = blocks Botulinum neurotoxin A light chain protease. multiplex microsphere protease substrate cleavage, flow cytometry. AID 588499. 0.17% of 360,000 active. inhibition, % at 10 µM; further: plate controls were buffer without enzyme for full effect and enzyme alone for no effect
BoNT F protease = inhibitors of Botulinum neurotoxin F light chain protease | Multiplex microsphere protease cleavage assay, flow cytometry | inhibition, % at 10 µM | 0.22% of 360,000 active | AID 588497; in the data active means inhibition above about 35%, passing the limit was not always enough; inconclusive means no clear call, values can overlap the other calls; further: plate controls were buffer without enzyme for full effect and enzyme alone for no effect
Anthrax LF prot = inhibitors of Bacillus anthracis lethal factor protease; 0.12% of 360,000 active; inhibition, % at 10 µM; P15917; multiplex microsphere protease cleavage assay, LF; AID 588501; further: plate controls were buffer without enzyme for full effect and enzyme alone for no effect
TcdB inh = blocks C. difficile toxin B glycohydrolase activity; P18177; inhibition, % at 9.99 µM; AID 652162; TcdB glycohydrolase enzymatic assay, plate reader; 0.24% of 350,000 active; in the data active means inhibition above about 10%
Bead autofluor = flagged as autofluorescent in microsphere protease counterscreen; compound autofluorescence counterscreen, microsphere flow cytometry; stronger effect = higher value; fluorescence intensity (no concentration beside the values); 3.1% of 360,000 active; AID 624483; in the data active means fluorescence intensity above about 16000; inconclusive means no clear call, values can overlap the other calls
* marks the source's active call; other numbers are inactive results; ? = inconclusive; / = no result shown. Unless noted, no stated cut-off is given here; in the data, active means inhibition above about 30%; inconclusive means no clear call, values can overlap the other calls; inactive means below that.

SMILES	BoNT A protease	BoNT F protease	Anthrax LF prot	TcdB inh	Bead autofluor
Cc1ccc(-n2c(Cc3cccs3)nnc2SCC(N)=O)cc1	?	-0.1	-0.6	1.4	16452*
Cc1ccc(S(=O)(=O)Nc2ccc3c(c2)C(=O)N([C@H](C)CO)C[C@@H](C)[C@@H](CN(C)Cc2ccncc2)OCCCC[C@H](C)O3)cc1	/	/	/	-0.1	/
Cc1cc(C(=O)Nc2c(F)cc(F)cc2Br)c(C)o1	-3.6	-6.4	0.6	/	17675*
COc1ccc2c3c([nH]c2c1)[C@@H](CO)N(Cc1ccccc1F)CC31CCN(C(=O)C2CCOCC2)CC1	/	/	/	-0.4	/
Cc1cc(=O)[nH]c(SCCCOc2ccc3c(c2)CCC3)n1	0.2	-1.1	3.3	/	23738*
CCOc1ccc(C2=Nn3c(nnc3-c3ccccn3)SC2)cc1	-0.9	-20.0	-1.4	/	3895
CCN(CC)S(=O)(=O)c1cccc(-c2nnc(SCC(=O)NC3CCCCCCC3)n2N)c1	-4.9	-5.2	1.2	/	21228*
CCNC(=O)[C@H]1[C@H](CO)[C@H]2Cn3c(ccc(-c4ccccc4F)c3=O)[C@H]2N1C(=O)CC	/	/	/	0.7	/
O=C(NCc1ccccn1)Nc1ccc2c(c1)OCO2	-2.7	-0.5	-1.5	/	17706*
Cc1ccccc1S(=O)(=O)N[C@H]1CC[C@H](CCNS(=O)(=O)c2cccc(F)c2)O[C@H]1CO	/	/	/	-1.7	/
CC(C)CN1C(=O)NC(NC(=O)c2cccs2)(C(F)(F)F)C1=O (stereo unspecified)	?	0.0	0.6	/	21985*
COC(=O)C1CCN(S(=O)(=O)c2ccc(OC)cc2)CC1	-2.2	-4.2	0.6	/	24359*
O=C(N[C@@H]1CC[C@H](CCNS(=O)(=O)c2ccc(F)cc2)O[C@H]1CO)c1ccccn1	/	/	/	-0.5	/
CC(Cc1ccccc1)NC(=O)C1(c2ccccc2)CCOCC1 (stereo unspecified)	?	-0.7	-1.7	/	22824*
COc1ccc(C(=O)Nc2ccccc2C(=O)O)cc1Cl	0.7	4.0	4.6	10.3*	2422
Cc1onc(-c2c(F)cccc2Cl)c1C(=O)Nc1sc2c(c1C(N)=O)CCC2	-0.7	-1.9	-2.7	/	16903*
COc1ccc(C(C(=O)NC2CCCCC2)N(C(=O)c2sc(C)nc2C)c2ccccc2)cc1 (stereo unspecified)	0.2	-1.2	-2.4	-1.6	2785
C1CCN(c2nc3nonc3nc2N2CCCCC2)CC1	-2.8	-3.9	-4.5	0.9	24347*
CCOc1ccccc1N(C)C(=O)c1cc2c(=O)n(CC)c3ccccc3c2s1	-0.4	3.5	2.5	-0.5	3097
CCCNC(=O)N1C[C@@H](C)[C@@H](OC)CN(C)C(=O)c2ccc(NC(=O)CCC)cc2OC[C@@H]1C	/	/	/	0.0	/
CCCc1cc(Nc2c(C)n(C)n(-c3ccccc3)c2=O)n2c(nc3ccccc32)c1C#N	-2.0	-4.5	-0.1	/	22932*
Cc1ccc(NC(=O)c2ccc(NCCCN3CCOCC3)c([N+](=O)[O-])c2)cc1Cl	-0.1	-3.9	-0.5	/	2363
CC(=O)NCCOC(=O)Nc1ccncc1	6.0	9.1	-16.2	/	20618*
C/C(=N\NC(=O)c1ccccc1O)c1c(O)cc(C)oc1=O	11.2	17.0	3.1	/	17536*
COc1cccc(NC(=O)Nc2cc(C)ccc2OC)c1	0.4	-1.5	-0.6	1.8	2413
SMILES	BoNT A protease	BoNT F protease	Anthrax LF prot	TcdB inh	Bead autofluor
CNC[C@H]1OCCCC[C@H](C)Oc2ccc(NC(=O)Nc3c(C)noc3C)cc2C(=O)N([C@H](C)CO)C[C@@H]1C	/	/	/	-0.7	/
CCn1nc(C)c(/C=N/NC(=O)c2nc3nc(C)cc(C)n3n2)c1C	2.9	?	34.3*	-0.8	3405
COc1ccc(NC(=O)c2ccc(CN(c3cc(Cl)ccc3C)S(=O)(=O)c3ccccc3)cc2)cc1OC	-3.7	-10.9	-4.1	/	20845*
CC(=NNC(=S)N1CCCCC1)c1ccccn1	28.5	73.2*	87.1*	0.5	3169
CN(C(=O)CSc1nc(-c2ccccc2)cn1N)C(c1ccccc1)c1ccccc1	-4.4	-5.0	-10.8	1.0	24699*
Cc1ccccc1NC(=O)c1ccc(F)c(S(=O)(=O)N2CCN(c3ccccn3)CC2)c1	-3.5	-3.8	-3.0	1.1	23271*
O=C(C[C@@H]1C=C[C@@H](NC(=O)Nc2ccc(C(F)(F)F)cc2)[C@H](CO)O1)NCCN1CCCC1	/	/	/	0.6	/
Cc1ccccc1-c1nnn(CC(=O)NCc2ccc3c(c2)OCO3)n1	-2.0	-0.2	1.2	/	21659*
CC1(C)CC(=O)C2=C(C1)NC(=O)C21C(C(=O)OC(C)(C)C)=C(N)Oc2ccc(Br)cc21 (stereo unspecified)	1.6	2.6	0.0	1.5	22960*
O=C(NCc1cccc(Cl)c1)c1cccnc1	?	-8.6	-2.1	-2.4	18154*
CCOC(=O)N1CCN(C(=O)C2CCN(S(=O)(=O)c3c(C)cc(C)cc3C)CC2)CC1	-1.6	-4.6	2.5	/	16613*
COc1ccccc1NC(=O)Nc1ccc(Br)cn1	0.0	-1.6	-2.1	/	2341
Cc1onc(-c2ccccc2Cl)c1C(=O)Nc1ccc(OCC(=O)N2CCOCC2)cc1	-0.1	-1.7	-0.6	/	16183*
CC(C)C#Cc1ccc2c(c1)O[C@@H](CN(C)Cc1cccnc1)[C@H](C)CN([C@@H](C)CO)S2(=O)=O	/	/	/	-1.5	/
CNC(=O)c1csc(-c2ccc(C)cc2)n1	2.1	2.7	-9.0	/	20516*
Cc1ccc(-c2cnc3c(c2)C(=O)N([C@@H](C)CO)C[C@H](C)[C@H](CN(C)CC2CCOCC2)O3)cc1	/	/	/	0.9	/
COc1ccc(NC(=O)N(C)C[C@H]2Oc3ccc(NC(=O)Cc4cn(C)c5ccccc45)cc3CC(=O)N([C@H](C)CO)C[C@@H]2C)cc1	/	/	/	-0.3	/
O=C(Nc1ccc(S(=O)(=O)Nc2ncccn2)cc1)c1ccccc1	-1.4	6.4	0.2	0.7	3507
CCCN(CCC)CCNC(=O)C1c2ccccc2C(=O)N2CCc3ccccc3C12 (stereo unspecified)	0.4	-6.4	-3.5	0.3	3717
O=C(C[C@@H]1C=C[C@H](NC(=O)Nc2ccc(C(F)(F)F)cc2)[C@H](CO)O1)NCc1cc(F)cc(F)c1	/	/	/	1.0	/
Nc1c(C2=NCCO2)nnn1Cc1ccccc1	-3.3	-9.3	-8.6	/	17624*
CCOC(=O)c1c(C)oc2c1c(C(c1ccccc1)N1CCOCC1)c(O)c1ccccc12 (stereo unspecified)	?	6.0	-4.8	/	19404*
COc1ccc(C(C)=O)cc1COC(=O)c1cccc(N(C)C)c1	0.2	39.2*	-4.4	/	3334
CCc1ccccc1NC(=O)Cn1nc(C(F)(F)F)cc1C1CC1	?	-1.1	-2.2	1.7	16270*
COc1cccc(-c2ccc3c(c2)[C@@H]2[C@@H](CCN2C(=O)c2cccc(F)c2)[C@H](CO)N3)c1	/	/	/	-2.5	/
SMILES	BoNT A protease	BoNT F protease	Anthrax LF prot	TcdB inh	Bead autofluor
Cc1ccc(Cn2c(C(=O)NCCCN3CCOCC3)cc3sccc32)cc1	-1.8	-2.8	-4.6	/	24158*
O=C(Nc1ccc(Cl)cc1C(=O)NCC1CCCO1)c1ccco1 (stereo unspecified)	-1.7	-3.2	1.3	/	23431*
COC(=O)C1=C(c2ccc(OCc3ccccc3)cc2)C[C@@H]2CC[C@H]1N2C(=O)NCCCc1ccccc1	-0.4	2.1	-5.3	11.7*	3022
CCc1c(C)c2ccc(OCC(=O)N(C)C)c(C)c2oc1=O	0.9	3.9	1.3	/	21643*
C[C@H]1CN([C@@H](C)CO)C(=O)Cc2cc(NC(=O)c3ccncc3)ccc2O[C@H]1CN(C)CC1CC1	/	/	/	0.8	/
Cc1cc(NC(=O)c2cnn3c(C(F)F)cc(-c4ccccc4)nc23)no1	?	0.6	-0.7	/	22272*
CCOc1cc(NC(=O)c2ccco2)c(OCC)cc1NC(=O)Cc1cccc(OC)c1	0.2	-28.9	-1.2	/	3622
C[C@@H]1CCCCO[C@H](CN(C)C)[C@@H](C)CN([C@@H](C)CO)C(=O)c2cc(NC(=O)Cc3ccccc3)ccc2O1	/	/	/	-20.7	/
O=C(NC1CCCCC1)N[C@@H]1CC[C@H](CCNS(=O)(=O)c2ccc(F)cc2)O[C@@H]1CO	/	/	/	-0.5	/
CN1C=CC=C/C1=C1/SC(=S)N(Cc2ccccc2)C1=O	0.2	0.4	0.3	/	2495

Bioassay records (PubChem)
